# According to PubChem BioAssay (EPA / NIEHS):
# Active and inactive are the calls of the source. How the source made its calls: active means hit-call score of the fitted dose curve at least 0.9, where 1 is the maximum; inactive means score below 0.9.
# Read-out: Nuclear factor erythroid 2-related factor 2 (Homo sapiens) (UniProt Q16236)
# Assay: LTEA_HepaRG_NFE2L2: Life Technologies and Expression Analysis (LTEA) Assay for Nuclear factor erythroid 2-related factor 2 (NFE2L2) Transcription Factor using HepaRG (AID 2283527);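 on outcome: TaqMan qRT-PCR transcript level normalised to ACTB GAPDH and POLR2A housekeeping genes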
# Conditions: mRNA level, 48 h; actives raise or lower the signal
# Description: LTEA_HepaRG is a cell based, multiplexed-readout assay that uses HepaRG, a human liver cell line, with measurements taken at 48 hours after chemical dosing on a 96-well plate.LTEA_HepaRG_NFE2L2 is one of 102 assay component(s) measured in the LTEA HepaRG cell culture assay. It is a marker of Inflammation/injury.Data from the assay component LTEA_HepaRG_NFE2L2 was analyzed into 1 endpoint. This assay endpoint, LTEA_HepaRG_NFE2L2, was analyzed with bidirectional fitting relative to DMSO as the negative control and baseline of activity. Using a type of inducible reporter, measures of mRNA induction for gain or loss-of-signal activity can be used to understand regulation of transcription factor activity. To generalize the intended target to other relatable targets, this assay endpoint is annotated to the dna binding intended target family, where the subfamily is basic leucine zipper.
# A total of 1060 chemcials from the ToxCast library were tested in eight-point concentration-response experiments. Cell culture and cytotoxicity assays were conducted at Thermo Fisher Scientific's Custom Services facility (Madison, WI). A single lot of human HepaRG cells (Thermo Fisher Scientific, Frederick, MD) was used for the cell culture experiments. 96-well format collagen type I coated plates of human HepaRG cells were prepared using established methods. Briefly, cryopreserved HepaRG cells were thawed, plated at a density of approximately 100,000 cells/well in HepaRG Thaw, Plate, and General Purpose media (HPRG770, Thermo Fisher Scientific), and incubated for 48 hours. 0.5% DMSO was selected as vehicle control to balance the requisite need of DMSO in HepaRG cultures to maintain differentiation (for example, baseline metabolism, proportions of hepatocytes vs. cholangiocytes), while enabling further hepatic receptor pathway activation (for example, PXR and CAR) in response to chemical exposure. 48 hours after plating, the culture medium was replaced with HepaRG Serum-Free Incudtion Media. Cells were exposed to each test chemical in duplicate and maintained in CO2 incubators for another 48 hours. Chemical plates were thawed to room temperature and 200x concentrations of treatment groups were prepared. 8-point conentration-reponse curves were made with the highest exposure at 100 uM, followed by half-log dilutions, all in 0.5% DMSO. Each test plate contained variouse controls, induction positive controls (1mM phenobarbital), cytotoxicity positive controls ([…] aflatoxin B1), vehicle controls (0.5% DMSO), and total lysis controls (0.5% DMSO). Cell morphology images were taken using an Essen IncuCyte FLR automated microscope, with six 96-well plates imaged in about 24 minutes. Images were captured and exported and JPEG files. Spent culture media was transfered to black-well plates for the LDH assay, and remaining media was sorted at -80 C for later use. Cells were treated with RLT buffer and frozen until shipped for gene expression analysis. Total RNA was isolated from the cell suspension in 75 uL of Buffer RLT (Qiagen, Germantown, MD 20874) by Quintiles/Expression Analysis (Durham, NC) using a custom isolation procedure. Total RNA from each plate well was transferred to a preamplification plate. Fluidigm's 96.96 Dynamic ArrayTM (Fluidigm, Amsterdam, the Netherlands) technology was used for gene expression analyses by quantitative reverse transcription polymerase chain reaction (qRT-PCR, performed by Quintiles/Expression Analysis, Durham, NC)89. Standard TaqManTM Assays (Applied Biosystems/ThermoFisher Scientific, Foster City, CA) were used to assess the expression of 93 genes selected based on their selectivity and sensitivity to important hepatic receptors known to be modulated by environmental chemicals; importance in human hepatocyte functionality; and hepatotoxicity. […]
# Chain of Nuclear factor erythroid 2-related factor 2 (Homo sapiens) (Q16236 whole entry, looked up): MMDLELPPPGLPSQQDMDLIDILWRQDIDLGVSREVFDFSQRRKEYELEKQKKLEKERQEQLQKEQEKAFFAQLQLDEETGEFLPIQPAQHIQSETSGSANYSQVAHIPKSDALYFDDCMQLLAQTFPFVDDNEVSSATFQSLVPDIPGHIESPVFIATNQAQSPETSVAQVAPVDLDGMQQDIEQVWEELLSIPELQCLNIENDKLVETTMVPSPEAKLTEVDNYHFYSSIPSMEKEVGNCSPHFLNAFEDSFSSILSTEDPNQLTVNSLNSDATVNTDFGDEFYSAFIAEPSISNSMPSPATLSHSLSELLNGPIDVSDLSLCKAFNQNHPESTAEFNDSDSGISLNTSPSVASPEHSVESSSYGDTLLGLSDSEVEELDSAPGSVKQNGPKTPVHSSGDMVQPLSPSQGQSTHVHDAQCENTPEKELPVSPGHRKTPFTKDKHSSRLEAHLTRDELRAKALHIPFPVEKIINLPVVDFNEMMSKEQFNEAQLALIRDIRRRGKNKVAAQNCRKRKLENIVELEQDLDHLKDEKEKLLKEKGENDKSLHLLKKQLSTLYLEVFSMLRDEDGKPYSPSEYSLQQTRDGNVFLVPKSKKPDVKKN
SMILES,outcome,AC50
Clc1ccc(C(c2ccc(Cl)cc2)C(Cl)Cl)cc1,inactive,–
O=[N+]([O-])c1ccc(Oc2ccc(Cl)cc2Cl)cc1,inactive,–
N#CC(Br)(Br)C(N)=O,inactive,–
CCCCCCCCCCCCCN1CC(C)OC(C)C1 (stereo not given),inactive,–
Nc1ccc(Cl)cc1N,–,12.2 µM (active)
N#CC(Br)Br,inactive,–
Nc1ccc(Cc2ccc(N)cc2)cc1,inactive,–
C=CCc1ccc2c(c1)OCO2,inactive,–
CCOC(=O)[C@]1(c2ccccc2)Oc2ccccc2[C@@H]1N,inactive,–
Cc1ccc(N)cc1,inactive,–
O=C1CCCO1,inactive,–
CN(C)c1ccccc1,inactive,–
Cc1ccc([N+](=O)[O-])cc1,inactive,–
[As]#[In],inactive,–
Oc1ccccc1Cl,inactive,–
O=C(N[C@H](c1ccccc1)[C@@H]1CN2CCC1CC2)c1c(Cl)ccc(C(F)(F)F)c1Cl,–,71.5 µM (active)
CCC12COCN1COC2,inactive,–
COC(=O)c1ccccc1N,inactive,–
CCCSC(=O)N(CCC)CCC,inactive,–
O=C(Oc1ccc(Br)cc1)N1CCN2CCC1CC2,inactive,–

SMILES,outcome,AC50
c1ccc(C2CO2)cc1 (stereo not given),inactive,–
ClCCOCCCl,inactive,–
c1ccc2c(c1)-c1cccc3cccc-2c13,inactive,–
Nc1ccc([N+](=O)[O-])cc1,inactive,–
CS(=O)(=O)NC(=O)c1cc(Oc2ccc(C(F)(F)F)cc2Cl)ccc1[N+](=O)[O-],inactive,–
CCNS(=O)(=O)C(F)(F)C(F)(F)C(F)(F)C(F)(F)C(F)(F)C(F)(F)C(F)(F)C(F)(F)F,inactive,–
CCC[CH2][Sn]([Cl])([CH2]CCC)[CH2]CCC,inactive,–
OCCOCCO,inactive,–
Cc1cc(N=Nc2ccccc2C)ccc1N,–,9.92 µM (active)
CC(C)(C)OOC(=O)c1ccccc1,inactive,–
ClC1=C(Cl)C2(Cl)C3C(Cl)C=CC3C1(Cl)C2(Cl)Cl (stereo not given),–,8.87 µM (active)
CC(O)CCO (stereo not given),inactive,–
OCCCl,inactive,–
O=C(O)C1C2CCC(O2)C1C(=O)O (stereo not given),inactive,–
[Cl-].[Cl-].[Hg+2],inactive,–
CCCCCOC(=O)c1ccccc1C(=O)OCCCCC,inactive,–
Cc1cccc(N)c1N,inactive,–
O=C(Nc1ccccc1)c1ccccc1I,–,77.6 µM (active)
COP(=S)(OC)SCN1C(=O)c2ccccc2C1=O,inactive,–
Clc1ccccc1Cl,inactive,–
